HCV inh = qHTS Assay for Inhibitors of Hepatitis C Virus (HCV); Huh7.5.1 HCVcc-Cre infection, luciferase reporter, 44 h; Potency, µM (titrated, usually from 41.8 µM), for inactives: top-dose activity change, negative = inhibition, actives largely listed as inhibitors; 340,000 tested, 3.4% active; active means well fitted inhibition curve with a large enough effect; inconclusive means small, poorly fitted or top-dose-only effect, or another doubt; inactive means no such curve, though single readings can be large or run the other way; further: potency means the concentration at half of the fitted maximal effect
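After 44 h co-culture of compound, cells and HCVcc-Cre (~0.5 moi), substrate is added for 15 min at room temperature and luciferase measured over 15 sec. Cells were seeded at 1,000/well and pre-cultured 4 h.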
VACV mCherry inh = qHTS for Stage-Specific Inhibitors of Vaccinia Orthopoxvirus: mCherry Reporter Primary qHTS; 310,000 tested, 0.63% active; Potency, µM (titrated, usually from 36.5 µM), for the others: at the top dose activity change, negative = inhibition, most hits filed as inhibitors; Vaccinia virus mCherry reporter infection, fluorescence; calls by dose curve; tested in A549 cells; further: potency means the concentration at half of the fitted maximal effect; nearly all actives have a fitted effect of over 35% in size
HCMV antiviral = qHTS Assay for inhibitors of the human cytomegalovirus (HCMV). AID 1259415, 2018. 410,000 tested, 4.5% active. activity change, negative = inhibition, % at 57.5 µM. HFF cells, HCMV-luciferase reporter, 72 h; stronger effect = lower value; in the data active means activity change below about -60%; inconclusive means no clear call, values can overlap the other calls; inactive means above about -39%
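Human foreskin fibroblasts infected with luciferase-reporter HCMV at MOI 1 PFU/cell, compounds at two doses. Luciferase measured 72 h post infection; normalized to buffer-only basal and Salinomycin (10uM) controls.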
Vaccinia Venus = qHTS for Stage-Specific Inhibitors of Vaccinia Orthopoxvirus: Venus Reporter Primary qHTS. Vaccinia virus Venus reporter expression, fluorescence. Potency, µM (top dose mostly 36.5 µM), without a hit: top-dose activity change, negative = inhibition, usual class: inhibitors. 330,000 tested, 0.46% active; calls by dose curve; tested in A549 cells; further: potency means the concentration at half of the fitted maximal effect; nearly all actives have a fitted effect of over 30% in size
FMDV inh = High Throughput Screening for Foot and Mouth Disease Virus Antivirals. FMDV antiviral cell-based qHTS. Potency, µM (top dose mostly 57.9 µM), for the others: at the highest dose activity change, negative = inhibition, actives largely listed as inhibitors. 410,000 tested, 1.2% active; calls by dose curve; tested in HEK293T cells; further: read-out not given here; potency means the concentration at half of the fitted maximal effect; nearly all actives have a fitted effect of over 45% in size
The depositor's hits bear a star; i = inactive; ? = inconclusive; nt = no result shown; [ ] = dose if it differs, or a comment. Compounds with a hit are over-represented: about 7.3% of the library has one in this group of screens. On the % scale 0 is the no-effect control and ±100 the full control effect.

SMILES | HCV inh | VACV mCherry inh | HCMV antiviral | Vaccinia Venus | FMDV inh
FC(F)(F)c1nc(N2CCCC2)ncc1-c1nnnn1-c1ccc(Cl)cc1 | 10µM* | ? | -65* | ? | ?
O=C(c1ccc(F)cc1)N(c1ccccc1F)C(CCc1ccccc1)c1nc2ccccc2[nH]1 (stereo unspecified) | nt | nt | 11 | nt | nt
Cc1ccc2[nH]c(C)c(/C=C/c3cc[n+](C)cc3)c2c1 | ? | ? | -100* | 227% | -26%
CCCCC/C=C\C\C=C/C=C/C=C/[C@@H](SCC(NC(C)=O)C(=O)O)[C@@H](O)CCCC(=O)O (stereo partly specified) | nt | -22%[0.293 µM] | nt | -17%[0.293 µM] | -12%[0.463 µM]
COC(=O)c1nc(NC(=O)c2cc(OC)c(OC)c(OC)c2)n[nH]1 | 6% | -6% | 18 | 13% | -28%
COc1ccc(Nc2nc(N)c3cc(OC)c(OC)cc3n2)cc1 | nt | -16%[7.34 µM] | -36 | -9%[7.34 µM] | -1%
CCc1ccccc1NC(=O)Nc1cc(C(=O)NCc2cccc(F)c2)ccc1N1CCCC1 | nt | ? | -22 | ? | -5%
O=C(C[n+]1cccc(Br)c1)c1ccc(I)cc1 | nt | i | nt | -9% | nt
Brc1ccc(C2C=Cc3ccccc32)cc1 (stereo unspecified) | nt | 35% | nt | 12% | nt
Cc1ccc(-c2cc(C(F)(F)F)n3nc(C(=O)NCCCn4ccnc4)cc3n2)cc1C | 5µM* | nt | 13 | nt | -13%
O=C1/C(=C/c2ccco2)SC(=S)N1CCC(=O)N1CCCCC1CCO (stereo unspecified) | 2% | nt | -92* | nt | 0%
CCOC(=O)c1cnc2cc(C(F)(F)F)ccc2c1Nc1ccc(F)cc1F | nt | -12% | 7 | -4% | -44%
C/C(=N\NC(=O)c1cc(Br)ccc1O)c1ccccn1 | 4% | ? | 39 | -6% | -29%
Cc1ccc(/C=N/NC(=O)C(C)Oc2cccc3ccccc23)o1 (stereo unspecified) | ? | nt | -66* | nt | -21%
CCOC(=O)C1=C(NC(=S)NC(=O)c2ccccc2)c2ccccc2CC1(C)CC (stereo unspecified) | ? | -17% | ? | -3% | 0%
Cc1cccc2sc(NNC(=O)c3cc(-c4cccs4)nc4ccccc34)nc12 | ? | ? | -68* | -18% | ?
CCOC(=O)Nc1ccc(/C=C/c2ccnc3ccccc23)cc1 | nt | -17% | nt | ? | nt
Cn1nnnc1Sc1ncnc2scc(-c3ccc(Cl)cc3)c12 | nt | nt | -98* | nt | 20µM*
Cc1cc(F)ccc1NC(=O)Cn1c(=O)ccc2cc(S(=O)(=O)N3CCC(C)CC3)ccc21 | nt | -12% | 24 | -13% | -8%
COc1ccc(C2CC(=O)CCN2S(=O)(=O)c2ccc(F)cc2)cc1 (stereo unspecified) | nt | nt | -10 | nt | nt
COC(=O)C(c1ccccc1)(c1cn(-c2ccccc2)c2ccccc12)C(Nc1ccccc1)c1ccccc1 (stereo unspecified) | nt | nt | -29 | nt | nt
Oc1ccc2ccccc2c1C=Nc1ccccc1-c1nc2ccccc2[nH]1 | 11µM* | ? | 11 | -17% | 6%
CN(/N=C/c1ccc(O)cc1O)c1nc(-c2ccccc2)cc(-c2ccccc2)n1 | ? | ? | -62* | 20µM* | -4%
Cc1ccc2nc(/N=C(\N)NC(=O)NC3CCCCC3)nc(C)c2c1 | 11µM* | ? | -65* | ? | ?
O=c1[nH]cnc2n[nH]nc12 | nt | -28% | nt | -18% | nt
SMILES | HCV inh | VACV mCherry inh | HCMV antiviral | Vaccinia Venus | FMDV inh
c1nnnn1C12CC3CC(CC(C3)C1)C2 | 10% | nt | -64* | -11% | -20%
Cc1cc(-c2ccccc2)nc(N/N=C/c2ccccc2)n1 | ? | ? | 4 | -12% | 7%
CCCCCCCCNC(=S)NCCN1CCCCC1 | ? | nt | -66* | nt | ?
CN1C(=O)C2(c3ccccc31)N(c1cccc(C(F)(F)F)c1)C(=O)CS2(=O)=O (stereo unspecified) | nt | 6% | -8 | 3% | -4%
CCC(OC(=O)CN1C(=O)C(=O)c2ccccc21)C(=O)Nc1ccccc1OC (stereo unspecified) | -7% | -16% | -63* | -5% | -15%
CCCCC[n+]1ccn(C2=C([O-])c3ccccc3C(=O)/C2=N\S(=O)(=O)c2ccc(Br)cc2)c1 | ? | nt | -24 | nt | -6%
